Laboratory results as given in PubChem BioAssay (Tox21).
Inconclusive results are not listed. Calls of active or inactive are those of the source. The call rests on the fitted dose curve; in most records, active means well fitted cell-killing curve with a large enough effect in the repeat runs; inconclusive means weak or mixed curves; inactive means flat fitted curve, though single readings scatter. Where a SMILES comes first, the peptide text is derived from it. [ ]: non-standard residue; d: D form. pGlu = O=C1CC[C@@H](C(=O)O)N1

assay: qHTS RealTime-Glo MT Cell Viability Assay in HepG2 cells - 8 hour (AID 1224873); conditions: RealTime-Glo luminescence; series mostly up to 76.8 µM; viability change, negative = cytotoxic: at the top concentration; further: nearly all actives have a fitted effect of over 55% in size
Description: National Center for Advancing Translational Sciences [NCATS]
NIH Chemical Genomics Center [NCGC]
U.S. Environmental Protection Agency [EPA]
National Institutes of Environmental Health Sciences [NIEHS]
National Toxicology Program [NTP]
U.S. Food and Drug Administration [FDA]
Measure of cell viability is critical in the cell-base assay. Analysis of cell viability is necessary for the characterization of cell responses to cytotoxic drugs and environmental stress. A RealTime-Glo MT Cell Viability Assay to monitor cell viability in real time of continues cell culture during 40 hours of compound treatment was used to screen Tox21 10K library compounds in HepG2 cells. The RealTime-Glo MT Cell Viability Assay is a nonlytic, homogeneous, bioluminescent method to measure cell viability in real time using a simple, plate-based method. The assay involves adding NanoLuc luciferase and a cell-permeant prosubstrate to cells in culture. Viable cells reduce the proprietary prosubstrate to generate a substrate for NanoLuc luciferase. This substrate diffuses from cells into the surrounding culture medium, where it is rapidly used by the NanoLuc Enzyme to produce a luminescent signal. The signal correlates with the number of viable cells, making the assay well suited for cytotoxicity studies.
Tox21 Assay Protocol Summary:
The mixture of HepG2 cell suspension and reagents were dispensed at 600cells/6 ul/well in 1536-well tissue culture treated black solid bottom plates using a Multidrop dispenser. After the assay plates were incubated at a 37 C/5% CO2 incubator for 5 hours, 23 nL of compounds dissolved in DMSO, positive and negative controls was transferred to the assay plate by a pintool work station. The plates were incubated at 37 C for 40 hours. The luminescence intensity were measured at 0h, 8h, 16h, 24h, 32h and 40h time points using ViewLux plate reader during compound treatment.
On the % scale 0 is the no-effect control and ±100 the full control effect.

Structure (SMILES) | viability change, negative = cytotoxic
CCOCC(C)O (stereo not given) | -1.07% (inactive)
CCCC[N+](C)(CCCC)CCCC | 1.25% (inactive)
CC(C)(C#N)Nc1nc(Cl)nc(NC2CC2)n1 | -13.1% (inactive)
COc1cc(-c2ccc(=O)[nH]n2)ccc1OC(F)F | 0.807% [at 35.3 µM] (inactive)
O=C(O)CCSCCC(=O)O | -0.728% (inactive)
Cc1ccc(C(=O)Nc2ccc(S(=O)(=O)O)c3cc(S(=O)(=O)O)cc(S(=O)(=O)O)c23)cc1NC(=O)c1cccc(NC(=O)Nc2cccc(C(=O)Nc3cc(C(=O)Nc4ccc(S(=O)(=O)O)c5cc(S(=O)(=O)O)cc(S(=O)(=O)O)c45)ccc3C)c2)c1 | -2.19% [at 35.3 µM] (inactive)
CC(C)(C)OC(=O)c1cccc(N)c1 | 3.52% (inactive)
CCCCOCCOC(=O)COc1cc(Cl)c(Cl)cc1Cl | 3.35% (inactive)
c1ccc(Cc2ccccc2)cc1 | -3.93% (inactive)
Cc1c(N)c(=O)n(-c2ccccc2)n1C | -6.76% [at 35.3 µM] (inactive)
COCCOC[C@H](CC1(C(=O)NC2CCC(C(=O)O)CC2)CCCC1)C(=O)Oc1ccc2c(c1)CCC2 (stereo not given in full) | 3.89% (inactive)
CCC1C(=O)OCC1Cc1cncn1C (stereo not given) | 7.18% [at 35.3 µM] (inactive)
O=C(O)CNC(=O)c1ccc(CO)o1 | 1.67% (inactive)
CCNC(=O)[C@@H]1CCCN1C(=O)[C@H](CCCN=C(N)N)NC(=O)[C@H](CC(C)C)NC(=O)CNC(=O)[C@H](Cc1ccc(O)cc1)NC(=O)[C@H](CO)NC(=O)[C@H](Cc1c[nH]c2ccccc12)NC(=O)[C@H](Cc1cnc[nH]1)NC(=O)[C@@H]1CCC(=O)N1 ([pGlu]HWSYGLRP-NHEt) | 5.41% [at 35.3 µM] (inactive)
CC(C)(C)C(=O)c1ccccc1 | 5.57% (inactive)
Cc1ccc(C(=O)c2ccccc2)cc1 | -14.5% (inactive)
C=CN1CCCCCC1=O | 2.38% (inactive)
CCOc1c(N2CCOCC2)cnn(C)c1=O | 1.24% [at 35.3 µM] (inactive)
O=S(=O)(O)c1cccc2c(S(=O)(=O)O)cccc12 | 6.97% (inactive)
CC(CC=O)CC(C)(C)C (stereo not given) | -0.717% (inactive)

Structure (SMILES) | viability change, negative = cytotoxic
CNCC(O)c1ccc(O)c(O)c1 (stereo not given) | -2.22% [at 35.3 µM] (inactive)
O=C(O)CC(C(=O)O)S(=O)(=O)O (stereo not given) | 4.01% (inactive)
Cc1cc(C)c(N=Nc2c(O)c(S(=O)(=O)O)cc3cc(S(=O)(=O)O)ccc23)cc1C | 5.41% [at 6.97 µM] (inactive)
C=CCCCCCCCCC(=O)OCC | 2.17% (inactive)
CC(COc1ccccc1)NN (stereo not given) | 2.37% [at 35.3 µM] (inactive)
CCN(Cc1ccccc1)c1ccccc1 | -8.43% (inactive)
C[N+]1(CC2COC(c3ccccc3)(c3ccccc3)O2)CCCCC1 (stereo not given) | 1.12% [at 15.8 µM] (inactive)
CCOC(=O)COc1cc(-n2ncc(C(F)(F)F)c(C)c2=O)c(F)cc1Cl | -6.51% (inactive)
CN(C)C(=O)Oc1ccc[n+](C)c1 | 9.15% [at 35.3 µM] (inactive)
COc1cc2c(cc1OC)-c1cc3ccc(OC)c(OC)c3c[n+]1CC2 | -11.1% (inactive)
CC1=NN(c2cccc(S(=O)(=O)O)c2)C(=O)C1 | 0.207% (inactive)
CCC(=O)OCc1ccccc1 | 0.194% (inactive)
CC1OC1C1CCC2(C)OC2C1 (stereo not given) | -1.09% (inactive)
CC1(C)OC[C@@H](COC(=O)CCc2ccc(OC[C@@H](O)CNCCNC(=O)N3CCOCC3)cc2)O1 | -0.79% [at 35.3 µM] (inactive)
[K+] | 2.26% (inactive)
Cc1ncc([C@@H](CCCCCCc2ccc3c(n2)NCCC3)CC(=O)O)cn1 | 0.271% (inactive)
CCCn1cc[n+](C)c1C | -4.54% (inactive)
CCCc1nn(C)c2c(=O)[nH]c(-c3cc(S(=O)(=O)N4CCN(C)CC4)ccc3OCC)nc12 | -1.84% [at 35.3 µM] (inactive)
Cc1ccc(C(=O)c2ccc(CC(=O)O)n2C)cc1 | 2.75% [at 35.3 µM] (inactive)
C[C@H]1[C@H](NC(=O)/C(=N/OC(C)(C)C(=O)O)c2csc(N)n2)C(=O)N1S(=O)(=O)O (stereo in doubt) | 6.63% [at 35.3 µM] (inactive)
